Results as given in PubChem BioAssay (NCI).
Compounds without any hit were thinned out: in the full panel of roughly 83,000, 20% have a hit.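 48-hour exposure, single concentration, 96-well plates; percent growth endpoint where 0 means no net growth. Active: below 10.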 Calls of active or inactive are those of the source.

Columns and labels:
Test in all cases: NCI-60 one-dose screen, 48 h (100 = growth as untreated, 0 = no growth, -100 = all killed)
Conditions in all cases: 10 µM unless noted
[1] = tested on: NCI-H23 lung
[2] = tested on: NCI-H226 lung
[3] = tested on: NCI-H322M lung
[4] = tested on: HOP-62 NSCLC
[5] = tested on: NCI-H460 lung
[6] = tested on: HOP-92 NSCLC
[7] = tested on: NCI-H522 lung
[8] = tested on: A549/ATCC NSCLC
[9] = tested on: 786-0 renal
[10] = tested on: COLO 205 colon

COc1cc(/C=C/C(=O)c2cnn(-c3cc(=O)[nH]c4ccc(C)cc34)c2C)cc(OC)c1OC
growth [1]: -45% (active)
growth [2]: -17.8% (active)
growth [3]: 9.59% (active)
growth [4]: 2.27% (active)
growth [5]: 8.08% (active)
growth [6]: 50.6% (inactive)
growth [7]: -87.1% (active)
growth [8]: 6.23% (active)
growth [9]: -27% (active)
growth [10]: -91.6% (active)

Cc1ccc(C(=O)Nc2cc(-n3ccnc3C)cc(C(F)(F)F)c2)cc1C#Cc1cnc2cccnn12
growth [1]: -26.1% (active)
growth [2]: -33.1% (active)
growth [3]: 21% (inactive)
growth [4]: -7.58% (active)
growth [5]: 5.86% (active)
growth [6]: -31.5% (active)
growth [7]: -29.1% (active)
growth [8]: 11.3% (inactive)
growth [9]: 6.68% (active)
growth [10]: -19.9% (active)

COc1ccc(-c2nc3ccc(-c4nnc(SCc5ccccc5)o4)cc3[nH]2)cc1
growth [1]: 8.09% (active)
growth [2]: -76.5% (active)
growth [3]: 0.722% (active)
growth [4]: -72.7% (active)
growth [5]: -15.7% (active)
growth [6]: 20.9% (inactive)
growth [7]: -16.2% (active)
growth [8]: -5.6% (active)
growth [9]: -62.5% (active)
growth [10]: 44.6% (inactive)

COc1ccc(-c2cc(C(=O)Oc3ccc(C=O)cc3OC)nn2-c2ccc(S(C)(=O)=O)cc2)cc1
growth [1]: 96% (inactive)
growth [2]: 104% (inactive)
growth [3]: 106% (inactive)
growth [4]: 104% (inactive)
growth [5]: 105% (inactive)
growth [6]: 110% (inactive)
growth [7]: 68.3% (inactive)
growth [8]: 105% (inactive)
growth [9]: 113% (inactive)
growth [10]: 133% (inactive)

CS(=O)(=O)c1ccc(-n2nc(C(=O)NCc3ccccc3)cc2-c2ccc(Cl)cc2)cc1
growth [1]: 89.9% (inactive)
growth [2]: 85% (inactive)
growth [3]: 88.1% (inactive)
growth [4]: 106% (inactive)
growth [5]: 71.2% (inactive)
growth [6]: 88.1% (inactive)
growth [7]: 58.7% (inactive)
growth [8]: 70% (inactive)
growth [9]: 71% (inactive)
growth [10]: 107% (inactive)

Cn1cc(-c2cc(N)n3nc(-c4c[nH]c5ccccc45)cc3n2)c2ccccc21
growth [1]: -73.4% (active)
growth [2]: -38.6% (active)
growth [3]: -80% (active)
growth [4]: -85.4% (active)
growth [5]: -66.6% (active)
growth [6]: -59.5% (active)
growth [7]: -85.1% (active)
growth [8]: -75.2% (active)
growth [9]: -81.6% (active)
growth [10]: -88.6% (active)

Cc1ccccc1Nc1nnc(-c2c[nH]c3ccccc23)o1
growth [1]: 28.1% (inactive)
growth [2]: 43.9% (inactive)
growth [3]: 38.2% (inactive)
growth [4]: 24.8% (inactive)
growth [5]: 20.1% (inactive)
growth [6]: 29.1% (inactive)
growth [7]: -23.2% (active)
growth [8]: 40.3% (inactive)
growth [9]: 40% (inactive)
growth [10]: -32.7% (active)

CCN1C(=O)N(CC)C2NNC(Sc3c(C(=O)O)c4ccccc4n(CCC(C)C)c3=O)=NC21 (stereo not given)
growth [1]: 10.7% (inactive)
growth [2]: 30.4% (inactive)
growth [3]: 52.9% (inactive)
growth [4]: 27.3% (inactive)
growth [5]: -7.83% (active)
growth [6]: 49.4% (inactive)
growth [7]: -21.7% (active)
growth [8]: 12.4% (inactive)
growth [9]: 16% (inactive)
growth [10]: -20.8% (active)

COc1cc(C2CC(c3ccc(S(=O)(=O)NCCNc4nc(N(C)C)nc(N5CCOCC5)n4)cc3)=Nc3c(N)nc(N)nc3N2)cc(OC)c1OC (stereo not given)
growth [1]: 97.4% (inactive)
growth [2]: 85.1% (inactive)
growth [3]: 79.8% (inactive)
growth [4]: 90.8% (inactive)
growth [5]: 104% (inactive)
growth [6]: 92.7% (inactive)
growth [7]: 90.1% (inactive)
growth [8]: 98.3% (inactive)
growth [9]: 94.3% (inactive)
growth [10]: 116% (inactive)

C/C(=N\Nc1ccc(C(=O)O)cc1)c1cnn(-c2cc(=O)[nH]c3ccc(C)cc23)c1C
growth [1]: 106% (inactive)
growth [2]: 90.1% (inactive)
growth [3]: 98.2% (inactive)
growth [4]: 93.1% (inactive)
growth [5]: 109% (inactive)
growth [6]: 6.13% (active)
growth [7]: 89.4% (inactive)
growth [8]: 104% (inactive)
growth [9]: 93.2% (inactive)
growth [10]: 118% (inactive)

COc1cncc(-c2ccc3ncnc(N4CCc5ccc(Cl)cc54)c3c2)c1
growth [1]: 8.73% (active)
growth [2]: 31.8% (inactive)
growth [3]: -2.19% (active)
growth [4]: 51.3% (inactive)
growth [5]: 51.8% (inactive)
growth [6]: -56.9% (active)
growth [7]: 36.6% (inactive)
growth [8]: 29.9% (inactive)
growth [9]: -74.2% (active)
growth [10]: 38.4% (inactive)

COc1ccc2c(c1)N=c1c-2cc2c(O)[nH]c(=S)n2c1=O
growth [1]: 43.1% (inactive)
growth [2]: 46.1% (inactive)
growth [3]: 78.1% (inactive)
growth [4]: 36.6% (inactive)
growth [5]: 83.1% (inactive)
growth [6]: 71.3% (inactive)
growth [7]: -9.92% (active)
growth [8]: 65.8% (inactive)
growth [9]: 35.3% (inactive)
growth [10]: 30.7% (inactive)

CCN1CCN(Cc2ccc(C(=O)Nc3cccc(Nc4ccc5c(OC)cccc5n4)c3)cc2C(F)(F)F)CC1
growth [1]: -96.1% (active)
growth [2]: -85.8% (active)
growth [3]: -100% (active)
growth [4]: -63.5% (active)
growth [5]: -69% (active)
growth [6]: -75.1% (active)
growth [7]: -83.3% (active)
growth [8]: -68% (active)
growth [9]: -73% (active)
growth [10]: -67.5% (active)

O=C(c1ccc(Cl)cc1)C1[C@H](c2ccccc2Cl)[C@@H](c2ccccc2)NC12C(=O)Nc1ccc(Cl)cc12 (stereo not given in full)
growth [1]: -70.1% (active)
growth [2]: -86.1% (active)
growth [3]: -22.1% (active)
growth [4]: -72.4% (active)
growth [5]: -69.2% (active)
growth [6]: -75.6% (active)
growth [7]: -50.6% (active)
growth [8]: -23% (active)
growth [9]: -54.5% (active)
growth [10]: -91.4% (active)

CCCSc1nnc(-c2sc3nc4ccccc4n3c2C)o1
growth [1]: 111% (inactive)
growth [2]: 106% (inactive)
growth [3]: 102% (inactive)
growth [4]: 132% (inactive)
growth [5]: 103% (inactive)
growth [6]: 101% (inactive)
growth [7]: 100% (inactive)
growth [8]: 99.8% (inactive)
growth [9]: 81.5% (inactive)
growth [10]: 131% (inactive)

Oc1ccc(Cl)c(Nc2nc(SCCN3CCOCC3)nc3c2cnn3CC(Cl)c2ccc(Br)cc2)c1 (stereo not given)
growth [1]: 31.8% (inactive)
growth [2]: 38.5% (inactive)
growth [3]: 92.8% (inactive)
growth [4]: 32.7% (inactive)
growth [5]: 10.1% (inactive)
growth [6]: -6.99% (active)
growth [7]: 22.2% (inactive)
growth [8]: 12% (inactive)
growth [9]: 43.3% (inactive)
growth [10]: 106% (inactive)

O=C(CSc1nc2c(c(=O)[nH]1)CCCC2)Nc1ccccc1C(=O)O
growth [1]: 99.9% (inactive)
growth [2]: 101% (inactive)
growth [3]: 102% (inactive)
growth [4]: 104% (inactive)
growth [5]: 120% (inactive)
growth [6]: 117% (inactive)
growth [7]: 83.8% (inactive)
growth [8]: 103% (inactive)
growth [9]: 103% (inactive)
growth [10]: 124% (inactive)

CN(C(=O)CN1C(=O)/C(=C/c2ccco2)SC1=S)C1CCS(=O)(=O)C1 (stereo not given)
growth [1]: 100% (inactive)
growth [2]: 100% (inactive)
growth [3]: 99.3% (inactive)
growth [4]: 123% (inactive)
growth [5]: 95.5% (inactive)
growth [6]: 102% (inactive)
growth [7]: 15.4% (inactive)
growth [8]: 102% (inactive)
growth [9]: 93.4% (inactive)
growth [10]: 119% (inactive)

COc1ccc2[nH]c(=O)c(CSc3ccccc3Nc3nccc(-c4ccc(C(F)(F)F)cc4)n3)cc2c1
growth [1]: 30.7% (inactive)
growth [2]: 18.7% (inactive)
growth [3]: 67.4% (inactive)
growth [4]: 53.6% (inactive)
growth [5]: 17.4% (inactive)
growth [6]: 26.7% (inactive)
growth [7]: 0.553% (active)
growth [8]: 18.5% (inactive)
growth [9]: -4.97% (active)
growth [10]: 27.8% (inactive)

c1n[nH]cc1-c1nc2ccc3[nH]ncc3c2c2c1CC1(CC2)COC1
growth [1]: 62% (inactive)
growth [2]: 66% (inactive)
growth [3]: 64% (inactive)
growth [4]: 77.7% (inactive)
growth [5]: 73.4% (inactive)
growth [6]: 92.1% (inactive)
growth [7]: -24.6% (active)
growth [8]: 95.9% (inactive)
growth [9]: 60.6% (inactive)
growth [10]: 24.6% (inactive)

COc1cc(/C=C/C(=O)c2cnn(-c3cc(=O)[nH]c4ccccc34)c2C)cc(OC)c1OC
growth [1]: 3.65% (active)
growth [2]: 21.9% (inactive)
growth [3]: 12.8% (inactive)
growth [4]: -1.9% (active)
growth [5]: 7.98% (active)
growth [6]: 23.3% (inactive)
growth [7]: -18.1% (active)
growth [8]: 7.4% (active)
growth [9]: 18.2% (inactive)
growth [10]: 4.15% (active)

COc1cc(CNC(=O)[C@]23CCC(C)(C)CC2C2=CCC4[C@@]5(C)CCC(OC(C)=O)C(C)(C)C5CC[C@@]4(C)[C@]2(C)CC3)ccc1OCc1cn(-c2ccc(Cl)cc2Cl)nn1 (stereo not given in full)
growth [1]: 99% (inactive)
growth [2]: 94.8% (inactive)
growth [3]: 94.1% (inactive)
growth [4]: 105% (inactive)
growth [5]: 105% (inactive)
growth [6]: 116% (inactive)
growth [7]: 88.9% (inactive)
growth [8]: 93.1% (inactive)
growth [9]: 107% (inactive)
growth [10]: 118% (inactive)

COc1nc(N)ncc1-c1ccc2ncnc(N3CCc4cc(F)c(Cl)cc43)c2c1
growth [1]: 34.2% (inactive)
growth [2]: -40.3% (active)
growth [3]: 3.86% (active)
growth [4]: -54.4% (active)
growth [5]: -21.5% (active)
growth [6]: -23.8% (active)
growth [7]: 41.1% (inactive)
growth [8]: 3.34% (active)
growth [9]: -74.9% (active)
growth [10]: -55.5% (active)

O=C(N/N=C/c1ccoc1)c1[nH]c2ccc(Br)cc2c1-c1ccccc1
growth [1]: -96.6% (active)
growth [2]: -66.2% (active)
growth [3]: -86.4% (active)
growth [4]: -70.6% (active)
growth [5]: -83.2% (active)
growth [6]: -62.4% (active)
growth [7]: -82.2% (active)
growth [8]: -60.4% (active)
growth [9]: -76.5% (active)
growth [10]: -68.9% (active)

CCN1C(=O)N(CC)C2NNC(Sc3c(C(=O)O)c4ccccc4n(CC(C)C)c3=O)=NC21 (stereo not given)
growth [1]: 10.7% (inactive)
growth [2]: 51.2% (inactive)
growth [3]: 56.2% (inactive)
growth [4]: 34.1% (inactive)
growth [5]: -1.23% (active)
growth [6]: 80.8% (inactive)
growth [7]: -32.3% (active)
growth [8]: 20.9% (inactive)
growth [9]: 26.9% (inactive)
growth [10]: -21.4% (active)

COc1cc(/C=N/NC(=O)c2ccc(OCc3nc4ccc(Cl)cc4[nH]3)cc2)cc(OC)c1OC
growth [1]: 34.7% (inactive)
growth [2]: 35.5% (inactive)
growth [3]: 55.1% (inactive)
growth [4]: 64.2% (inactive)
growth [5]: 44.7% (inactive)
growth [6]: 118% (inactive)
growth [7]: 26.2% (inactive)
growth [8]: 59.2% (inactive)
growth [9]: 29.3% (inactive)
growth [10]: 29.3% (inactive)
